Compound activity as filed in PubChem BioAssay.
GDH-TPI counter-1: GDH-TPI coupling enzyme inhibitors, primary screen, artefact control for M. tuberculosis FBA inhibitor project, biochemical, absorbance, full deck; GDH-TPI coupled enzyme counterscreen, NADH absorbance; inhibition, % at 4.8 µM; hit rate 1.2% among 360,000; in the data active = inhibition above about 30%
3CLpro inhibitor: SARS-CoV 3CLpro protease inhibitors, primary screen, biochemical, quenched FRET; Replicase polyprotein 1ab (Severe acute respiratory syndrome coronavirus), P0C6X7; recombinant SARS-CoV 3CLpro, quenched FRET peptide cleavage; inhibition, % at 6 µM; hit rate 0.14% among 290,000; in the data active = inhibition above about 12%
Vc quorum ag: inducers of Vibrio cholerae quorum light production without autoinducers, primary screen, BH1578 luxS cqsA deficient, single point | V. cholerae BH1578 lux reporter, luminescence, 6 h | activation, % at 18.7 µM | hit rate 0.16% among 350,000 | AID 588436, 2011; in the data active = activation mostly above about 9.7%, no sharp cut-off
Mtb FBA inh: Mtb FBA enzyme inhibitors, primary screen, biochemical, fluorescence, strain H37Rv; Fructose-bisphosphate aldolase (Mycobacterium tuberculosis (strain ATCC 25618 / H37Rv)), …; purified M. tuberculosis FBA, fluorescence read-out; inhibition, % at 1 µM; hit rate 2.3% among 360,000
Target sequence (P9WQA3 whole entry, looked up): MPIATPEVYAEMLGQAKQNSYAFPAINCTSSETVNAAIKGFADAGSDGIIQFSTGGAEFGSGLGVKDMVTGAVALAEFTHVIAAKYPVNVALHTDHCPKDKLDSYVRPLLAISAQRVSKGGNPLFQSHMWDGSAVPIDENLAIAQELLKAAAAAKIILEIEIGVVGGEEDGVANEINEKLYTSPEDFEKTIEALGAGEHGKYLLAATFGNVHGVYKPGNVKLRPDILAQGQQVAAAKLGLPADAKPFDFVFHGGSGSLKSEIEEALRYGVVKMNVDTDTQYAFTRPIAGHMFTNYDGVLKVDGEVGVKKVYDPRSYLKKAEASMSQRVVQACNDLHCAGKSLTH
PrPC TRFRET: inhibitors of human cell surface prion protein PrPC, primary screen, cell-based, TR-FRET; TR-FRET read-out; inhibition, % at 13.8 µM; hit rate 0.43% among 370,000; in the data active = inhibition above about 24%
Mtb FBA inh conf: M. tuberculosis aldolase blockers, biochemical, fluorescence, strain H37Rv, confirmation | shares compounds with Mtb FBA inh | purified M. tuberculosis FBA, fluorescence read-out | inhibition, % at 1 µM | hit rate 78% among 5,600 | AID 651616, 2012
GDH-TPI counter-2: GDH-TPI coupling enzyme inhibitors, artefact control for M. tuberculosis FBA inhibitor project, biochemical, fluorescence, high throughput | AID 652141, 2013 | GDH-TPI coupled enzyme counterscreen | shares compounds with Mtb FBA inh | inhibition, % at 1 µM | hit rate 81% among 5,600; in the data active = inhibition above about 10%
Of the large screens only hits and unclear results are named; the others gave an inactive call (follow-up assays come after a bar, where shown). Most compounds without a hit are left out; they make up all but 3.9% or so of the library. Rule as the data show it, unless noted: active = inhibition above about 27%; inactive = the rest.

Cc1ccn2cc(CCNC(=O)CC(C)(C)C)nc2c1	Mtb FBA inh 27 | Mtb FBA inh conf 45 | GDH-TPI counter-2 29
C#CCNc1cccc2c1S(=O)(=O)N[C@H](C)CO2	none (no result: GDH-TPI counter-1, 3CLpro inhibitor, Vc quorum ag, Mtb FBA inh)
Cc1ccccc1-c1cnc(C(O)c2c(C)ccc3ccccc23)[nH]1 (centres undefined)	none (no result: 3CLpro inhibitor)
CC(C)C[C@@H]1COc2cc(Br)ccc2S(=O)(=O)N1Cc1cn(Cc2ccc(Cl)cc2)nn1	none (no result: GDH-TPI counter-1, 3CLpro inhibitor, Vc quorum ag, Mtb FBA inh)
COc1ccc2c(C)c(CC(=O)N3C[C@H]4C[C@@H](C3)c3cccc(=O)n3C4)c(=O)oc2c1OC	Mtb FBA inh 29.9 | Mtb FBA inh conf inactive | GDH-TPI counter-2 inactive
CC1CCC(N2CCN(c3ccc([N+](=O)[O-])cc3)CC2)CC1 (centres undefined)	none
COC(=O)/C=c1\sc2ncnn2c1=O	none
Cc1c(OCC(=O)NC2CC(C)(C)NC(C)(C)C2)ccc2c1oc(=O)c1ccccc12	Mtb FBA inh 63 | Mtb FBA inh conf 50 | GDH-TPI counter-2 59
CCOc1ccc(-c2nc(C#N)c(NCc3ccco3)o2)cc1	Mtb FBA inh 53 | Mtb FBA inh conf 58 | GDH-TPI counter-2 50
COC(=O)C1=CN(Cc2ccc(OC)c(OC)c2)C=C(C(=O)OC)C1c1cccc(O)c1	Mtb FBA inh 110.5 | Mtb FBA inh conf 109.4 | GDH-TPI counter-2 81.7
COc1ccc2nc3oc(C(=O)NC4CCN(Cc5ccccc5)CC4)cc3cc2c1	Mtb FBA inh 32 | Mtb FBA inh conf inactive | GDH-TPI counter-2 inactive
CCCCN(C)C(=O)CCC(=O)Nc1ccc2nc(N3CCN(C)CC3)cc(C)c2c1	Mtb FBA inh 28 | Mtb FBA inh conf 61 | GDH-TPI counter-2 57
Cc1cccn2c(=O)c3cc(C(=O)NCCN4CCOCC4)c(=N)n(CCc4ccccc4)c3nc12	Mtb FBA inh 102 | Mtb FBA inh conf 58 | GDH-TPI counter-2 55
Cc1nc2scc(C)n2c(=O)c1S(=O)(=O)NCc1ccccc1Cl	Mtb FBA inh 34 | Mtb FBA inh conf 180 | GDH-TPI counter-2 132
COc1ccccc1N1CCN(/N=C/C=C/c2ccccc2[N+](=O)[O-])CC1	none
CCOc1ccc(-n2c(SCC(=O)NN=Cc3ccc(C(=O)O)cc3)nnc2-c2cccnc2)cc1	none (no result: GDH-TPI counter-1, 3CLpro inhibitor, Vc quorum ag, Mtb FBA inh)
Cc1ccc(-n2c(SCC(=O)Nc3ccccc3-c3ccccc3)nnc2-c2ccco2)cc1	none (no result: GDH-TPI counter-1, 3CLpro inhibitor, Vc quorum ag, Mtb FBA inh)
CC(=O)Nc1cnc(-c2ccccc2C(C)=O)cn1	none (no result: 3CLpro inhibitor)
Cc1csc(NC(C)c2nc3cc(Cl)c(Cl)cc3n2CCCO)n1 (centres undefined)	none (no result: 3CLpro inhibitor)
COCc1cccc(-c2csc(C(O)c3ccccc3)n2)c1 (centres undefined)	none (no result: 3CLpro inhibitor)
CN(C)CCNc1ncnc2oc(-c3ccccc3)c(-c3ccccc3)c12	none
O=C1c2ccc([N+](=O)[O-])cc2C(=O)N1Cc1cccnc1	none
O=C1c2ccccc2NC(c2cccc(O)c2)N1Cc1ccco1 (centres undefined)	Mtb FBA inh 59.5 | Mtb FBA inh conf 106.7 | GDH-TPI counter-2 69.7
Cc1c(C)c2ccc(OC(C)C(=O)NCCCN3CCOCC3)c(C)c2oc1=O (centres undefined)	Mtb FBA inh 32 | Mtb FBA inh conf 74 | GDH-TPI counter-2 60
Cc1ccc2nc(NCC(=O)O)nc(-c3ccccc3)c2c1	Mtb FBA inh 30 (no result: Vc quorum ag) | Mtb FBA inh conf 54 | GDH-TPI counter-2 46
CCOc1ccccc1Oc1coc2cc(O)ccc2c1=O	Mtb FBA inh 53 | Mtb FBA inh conf 41 | GDH-TPI counter-2 26
Cc1cc(C)n2cc(CSC3=NCCS3)nc2n1	Mtb FBA inh 53.3 | Mtb FBA inh conf 189.9 | GDH-TPI counter-2 155.3
CCOC(=O)c1ccc(CC(=O)c2ccc(O)cc2O)o1	none
